Source: PubChem BioAssay (National Center for Advancing Translational Sciences (NCATS))
MARV entry inh: blocks Marburg virus binding to or entry into cells; Marburg virus pseudotyped entry inhibition, cell reporter; Potency, µM (top dose mostly 37.8 µM), for the others: at the highest dose activity change, negative = inhibition, actives largely listed as inhibitors; actives 1.8% (n = 300,000); calls by dose curve; tested in HEK293 cells; further: potency means the concentration at half of the fitted maximal effect; on the % scale 0 is the no-effect control and ±100 the full control effect
Shiga toxin inh: blocks Shiga toxin action in Vero cells; Vero cells, Shiga toxin protein synthesis inhibition reporter; inhibition, % at 38.7 µM; actives 9.2% (n = 290,000); in the data active means inhibition mostly above about 28%, no sharp cut-off; inactive means mostly below about 43%; further: 0% is about no effect
Cycloheximide cs: affects cycloheximide protein synthesis inhibition readout, counter-screen; cell reporter, cycloheximide protein synthesis inhibition counterscreen; max response, %; actives 12% (n = 300,000); AID 2314; in the data active means max response mostly above about 13%, no sharp cut-off; inactive means mostly below about 14%; further: read at 38.3 µM for the half of the compounds with a filed dose; 0% is about no effect
Lassa entry inh: inhibitors of Lassa virus binding or cell entry | Lassa virus pseudotype entry inhibition, cell reporter | Potency, µM (top dose mostly 37.9 µM), inactives show top-dose activity change, negative = inhibition, actives largely listed as inhibitors | actives 1.2% (n = 300,000); calls by dose curve; tested in HEK293 cells; further: potency means the concentration at half of the fitted maximal effect; on the % scale 0 is the no-effect control and ±100 the full control effect; nearly all actives have a fitted effect of over 50% in size
* marks the source's active call; other numbers are inactive results; ? = inconclusive; . = no result given; + = active, no number; [ ] = remark or other dose. An excerpt weighted towards active compounds, which were near 12% of everything screened.

SMILES | MARV entry inh | Shiga toxin inh | Cycloheximide cs | Lassa entry inh
COc1ccccc1CNC(=O)c1csc(Cc2ccc(Cl)cc2)n1 | ? | 10.9 | 9.9 | -26.6%
O=c1oc(Nc2cccc(Cl)c2)nc2ccccc12 | ? | 47.5* | 36.1* | ?
O=C(CSc1nc2ccccc2[nH]1)N1CCCCC1 | 21.7% | 63.3* | 47.4* | 59.8%[14.3 µM]
Cn1ccnc1SCC(=O)Nc1ccc2c(c1)OCO2 | . | 68.6 | 41.0* | .
O=C(Nc1ccc2c(c1)Cc1ccccc1-2)c1cccnc1 | -2.8% | 89.5* | 35.8* | ?
Cc1ccc(C(=O)CSc2nnc(-c3ccco3)n2C)cc1 | ? | 51.6* | 35.2* | 14.0%
Cc1cc(C)n(C(=O)/C=C/c2cccs2)n1 | 16.4%[46.1 µM] | 64.4* | 28.6* | 6.0%[46.1 µM]
COc1cccc(CN(C(=O)/C=C/c2ccco2)C2CCS(=O)(=O)C2)c1 (stereo not given) | 19.9%[46.1 µM] | -7.0 | 4.9 | -0.1%[46.1 µM]
O=C(Nc1ccc(N2CCOCC2)c(Cl)c1)c1ccc2c(c1)OCCO2 | . | 8.1 | -1.7 | .
O=C(NCC(=O)N(c1ccc(F)cc1)C(C(=O)NC1CCCC1)c1cccnc1)c1ccco1 (stereo not given) | 5.7%[46.1 µM] | 25.1 | -2.4 | 7.4%
COc1ccc(-c2nnc(-c3ccc(F)cc3)o2)cc1 | -2.2% | 90.0* | 47.7* | 1.9%
Cc1cc(-c2cc(-c3ccc(Cl)cc3)on2)nc(NC2CCCC2)n1 | . | -6.5 | 2.7 | .
CC(/C=N/NC(=O)c1sc(N)nc1C)=C\c1ccccc1 | 17.6%[46.1 µM] | 56.4* | 43.8* | -4.8%[46.1 µM]
O=C(CCc1ccccc1)NC(=S)Nc1cccc(Br)c1 | -18.2% | 24.7 | 0.4 | ?
CC1Cc2ccccc2N1C(=S)NC(=O)c1ccco1 (stereo not given) | ? | 22.6 | 5.6 | 1.0%
Nc1cnc(Nc2ccc(Br)cc2)nc1N | . | 57.8* | 27.5* | .
CCCCC(=O)Nc1nnc(SCC(=O)NCC2CCCO2)s1 (stereo not given) | ? | . | . | 19.2%
Cc1ccc(/C=C2\CCOC2=O)cc1 | 20.4%[46.1 µM] | 15.2 | 11.9* | 10.3%
COc1cccc(CNc2cnc3ccccc3c2)c1O | ? | 44.3* | 30.1* | -26.4%
CCCNC(=O)c1cc(Cl)c(NC(=O)C2=CSCCO2)cc1OC | . | 19.1* | 20.2 | .
CCn1c(=O)c2cc(C(=O)NCCN(C)C)sc2c2ccccc21 | 7.08µM* | -5.9 | -3.7 | ?
Cc1ccc(-c2cc(C(=O)NCCc3ccccc3)c3ccccc3n2)cc1C | . | . | . | 4.3%[46.1 µM]
Clc1ccc(-c2csc3ncnc(NCCN4CCOCC4)c23)cc1 | ? | -11.3 | -6.2 | ?
COC(=O)C(C)N1C(=O)S/C(=C/c2cc(C)n(-c3ccccn3)c2C)C1=O (stereo not given) | -1.0% | 56.6 | 49.9* | .
CN(C)c1ccc(/C=C2/C(=O)Nc3ccccc32)cc1 | 2µM* | . | . | .
SMILES | MARV entry inh | Shiga toxin inh | Cycloheximide cs | Lassa entry inh
COc1ccc(OC)c(Cc2nnc(CCC(=O)NC(C3CC3)C3CC3)o2)c1 | 33.0%[46.1 µM] | 58.6 | -2.1 | 2.9%
Cc1cccc(C)c1NC(=O)CCSCCc1ccccn1 | . | . | . | 20.0%[46.1 µM]
CCn1c(C)c(C2N3CC4(C)CN2CC(C)(C3)C4=O)c2ccccc21 (stereo not given) | -11.6%[46.1 µM] | . | . | ?
CO/N=C/NC(=O)c1c(OC)ccnc1Oc1cccc(C(F)(F)F)c1 | 8.6% | 1.3 | -2.2 | 10.3%
CC(CNC(=O)CCS(=O)(=O)c1ccc2c(c1)NC(=O)CO2)c1ccccc1 (stereo not given) | 2.4%[46.1 µM] | -7.6 | 0.7 | -0.5%[46.1 µM]
COc1ccc(CN(C(=O)c2cc3ccccc3oc2=O)C2CCS(=O)(=O)C2)cc1 (stereo not given) | ? | 61.9* | 32.0* | 11.4%
CCOC(=O)CCSc1nc(C)c2ccccc2n1 | 18.7%[46.1 µM] | 57.4* | 18.3* | 4.7%
O=C(CCn1cccn1)Nc1ccc2c(c1)OCO2 | . | 39.5* | 35.8* | .
CCCOc1ncnc2c1[nH]c1ccc(C)cc12 | . | 108.2* | 44.7* | .
CCOc1ccc(-c2ccc(SCC(=O)NC3CCCCC3)nn2)cc1 | ? | 39.3 | 16.7* | -15.6%
Fc1ccc(OCc2nc3ccccc3s2)cc1 | 23.7%[46.1 µM] | 113.9* | 52.5* | 20.6%
